# What was measured:
# Assay type in all cases: functional
# Plasmodium falciparum [1] = experiment: GSK_TCMDC: Inhibition of Plasmodium falciparum 3D7 in whole red blood cells, using parasite LDH activity as an index of growth. Test compounds present at 2uM
# Plasmodium falciparum [2] = experiment: GSK_TCMDC: Inhibition of Plasmodium falciparum Dd2 in whole red blood cells, using parasite LDH activity as an index of growth. Test compounds present at 2uM
# HepG2 = experiment: GSK_TCMDC: Percent inhibition of human HepG2 cell line. Test compounds present at 10uM.
SMILES,Inhibition (Plasmodium falciparum [1]) [%],Inhibition (Plasmodium falciparum [2]) [%],Inhibition (HepG2) [%]
Cl.Nc1c(I)cc(C(=O)Nc2ccc3nc4c(c(N)c3c2)CCCC4)cc1I,100,99,40
Cc1cc(NCc2ccccc2)nc2cc(O)ccc12,98,80,0
COc1ccc(NC(=O)/C=C/c2ccc(Cl)c(Cl)c2)cc1N1CCN(C)CC1,90,20,23
Cc1c(CNCCCNc2nc3cscc3[nH]2)sc(C(F)F)c1Br.Cl,99,11,1
COc1cc2nc(NCCc3ccccc3)nc(NCc3cc(C)no3)c2cc1OC,99,100,5
Cc1cc(N2CCCCC2)nc2ccc(NC(=O)c3cccc([N+](=O)[O-])c3)cc12,95,99,9
c1ccc(CNc2cc(-c3ccccn3)nc(-c3ccccn3)n2)cc1,84,89,88
CS(=O)(=O)CCNc1nccc(N2CCc3ncnc(Nc4ccc(OCc5cccc(F)c5)c(Cl)c4)c3C2)n1,100,100,8
CSCCCN1CCC(O)(c2ccc3oc(C(=O)Nc4ccc5sc(C)nc5c4)cc3c2)CC1,100,69,10
N#Cc1ccc(CN2CCC(Oc3ccc(NC(=O)c4ccsc4)cc3Cl)C2)cc1.O=C(O)C(F)(F)F (configuration not stated),88,79,29
CC(C)CNCc1cccc(-c2cccc(CN(CCCN3CCN(C)CC3)C(=O)Nc3ccccc3)c2)c1.O=C(O)C(F)(F)F,95,76,25
COc1cccc(CNC[C@@H](O)[C@H](Cc2ccccc2)NC(=O)c2cc(OC(C)C)cc(N3CCCCS3(=O)=O)c2)c1.Cl,95,49,8
Cl.O=C1Nc2ccc3ncccc3c2/C1=C/Nc1ccc(N2CCN(CCO)CC2)cc1,86,55,34
NC1=NC(Cc2ccccc2)(c2ccncc2)C(=O)N1CCCc1ccccc1 (configuration not stated),86,1,1
Cc1ccccc1N1CCN(c2ccc(C(=O)Nc3ccccc3)cc2)CC1,89,91,22
CCCN(CCC)C(=S)N/N=C1/C(=O)Nc2ccccc21,97,86,28
CN(C)c1ccc(NC(=O)Nc2ccnc3ccc(Br)cc23)cc1.Cl,91,21,0
Nc1c2ccccc2nc2ccc(Cl)cc12,100,100,55
Cl.Nc1nc(N)c2c(ccc3c2cnn3S(=O)(=O)N2CCCC2)n1,93,3,70
Cc1ccc(N(CCC(=N)N)Cc2ccccc2)cc1.Cl,96,95,6
Cc1nc(N)nc(N)c1-c1ccc2ccccc2c1,97,2,60
O=C(N[C@@H](Cc1ccccc1)C(=O)O)c1cc(-c2ccc(F)cc2)no1.O=C(N[C@@H](Cc1ccccc1)C(=O)O)c1conc1-c1ccc(F)cc1,96,49,0

SMILES,Inhibition (Plasmodium falciparum [1]) [%],Inhibition (Plasmodium falciparum [2]) [%],Inhibition (HepG2) [%]
O=C(NOCc1ccccc1)c1cc(Cl)ccc1O,83,0,2
CCCCCCCN1CC[C@@H](CCCc2ccnc3ccc(OCCC4CCNCC4)cc23)[C@@H](CC)C1.Cl,100,100,94
Nc1nc(O)c2c(n1)CCc1c(Br)cccc1-2,97,0,66
CC(=O)Nc1ccc(S(=O)(=O)Nc2ccc(Nc3nc(C)cc(N(C)C)n3)cc2)cc1,100,22,0
CC1CCC(C[C@@H](C(=O)N[C@@H](CCC(=O)N2CCCCC2)C(=O)Nc2nccs2)[C@H](C(C)C)N(O)C=O)CC1 (some centres not stated),87,70,38
O=C(/C=C/c1ccc(Cl)c(Cl)c1)NCCCCCN1CCC(CCNC(=O)/C=C/c2ccc(Cl)c(Cl)c2)CC1,100,56,68
CN(Cc1ccc(C#N)cc1)C1CCN(c2cc(NC(=O)c3ccc(F)cc3)ccn2)CC1.O=C(O)C(F)(F)F,86,10,24
COc1cc(C(=O)Nc2cccc(-c3cn4cccc(C)c4n3)c2)cc(OC)c1OC,99,77,0
CC(=O)c1ccc(N2CCN(CCC3(c4ccc(Cl)c(Cl)c4)COCN(C(=O)c4ccccc4)C3)CC2)cc1 (configuration not stated),88,95,12
CCN1CCC(NCc2ccc(-c3ccc(Cl)cc3)cc2)CC1,100,33,25
CCCCCCN(CCCCCC)CCCCNc1c2ccc(Cl)cc2nc2ccc(OC)cc12.Cl,100,94,65
COc1ccc(CC(=O)NC(CCCN2CCC3(CC2)OCc2ccccc23)c2ccc(Cl)c(Cl)c2)cc1 (configuration not stated),83,53,40
O=c1cc(NCCCCNCc2cccc(Cl)c2)[nH]c2ccccc12,98,41,2
CCC1CN2CCc3c([nH]c4ccccc34)[C@@H]2C[C@@H]1CC1NCCc2cc(OC)c(OC)cc21.Cl (some centres not stated),100,67,33
Cc1cccc(C)c1OC(=O)CSc1nnc(-c2ccccc2O)o1,97,0,11
CCCC(C)Nc1nc(C)cc(N[C@@H](Cc2ccccc2)C(=O)NCc2cccc(F)c2)n1.O=C(O)C(F)(F)F (some centres not stated),100,75,9
COc1ccc2cc(-c3nc(-c4c(Cl)cccc4Cl)[nH]c3-c3ccnc(NCCC4CCCN4C)c3)ccc2c1.O=C(O)C(F)(F)F (configuration not stated),100,82,11
CN1CCC(c2csc3ccc(NC(=O)Nc4ccc(-c5ccncc5)c5ccccc45)cc23)CC1,98,71,8
COc1ccccc1CCNC(=O)c1cc(Br)cc(N2CCN(c3ccncc3)CC2)c1.O=C(O)C(F)(F)F,84,32,38
CN(C)CCNCc1cccc(-c2ccc3c(Nc4cc(O)c(Cl)cc4F)ccnc3c2)c1,99,59,6
Oc1cc(NCCCNC2CCc3c(Cl)cc(Cl)cc32)nc2ccccc12 (configuration not stated),100,29,3
N/C(=N\c1cccc(Cc2ccccc2)n1)NCc1ccccc1,85,52,57

SMILES,Inhibition (Plasmodium falciparum [1]) [%],Inhibition (Plasmodium falciparum [2]) [%],Inhibition (HepG2) [%]
CCCCNC(=O)[C@@H](NC(=O)c1ccc(O)c(-c2ccc(Cl)c(Cl)c2)c1)C(C)C,97,98,0
O=C(Nc1ccc(-c2ccc(-c3nc4ccccc4[nH]3)s2)cc1)c1ccncc1,94,95,21
Cl.O=C(OCC1CCN(Cc2ccccc2)C1)c1ccc(Cl)cc1 (configuration not stated),100,4,0
COCCNCc1ccc(-c2ccc3c(Nc4ccc(F)cc4Cl)ccnc3c2)o1,100,100,22
CCCOc1cc(OCCC)cc(-c2ccc(C(=O)Nc3ccc4ccc(C)nc4c3)c(=O)[nH]2)c1,100,76,11
Br.CCCCCCCCn1c2c(c(=N)c3c1CCC3)CCCC2,100,100,57
CC(C)(CNC(=O)C1CCN(Cc2ccc(Cl)cc2)CC1)c1nc(-c2ccc(Cl)c(O)c2)c(-c2ccncc2)[nH]1.Cl,100,83,36
CCOc1ccc2[nH]c(C)cc(=NN=Cc3ccc(Cl)cc3)c2c1,100,100,0
CN1CCC(NCc2cccc(-c3ccc(S(=O)(=O)NCCc4ccccn4)c(F)c3)c2)CC1.O=C(O)C(F)(F)F,98,26,11
O=C(/C=C/c1ccc(Cl)c(Cl)c1)NCCCCCN1CCC(NC(=S)Nc2ccc(F)cc2F)CC1,100,18,20
Cc1cc(-c2cnc(N)c(-c3ccc(N4CCN(C)CC4)nc3)c2)cc(C)c1O,91,33,0
SC(=Nc1ccc(Cl)c(Cl)c1)NN=Cc1ccccn1,98,85,40
Cc1cc(N2CCC(C)CC2)nc2cc(O)ccc12,89,41,31
COc1ccc(-c2ccccc2CNC2Cc3ccccc3C2)cc1S(=O)(=O)NCCN1CCCC1.O=C(O)C(F)(F)F,96,47,18
O=C(Nc1ccc2c(c1)CCN2C1CCN(Cc2ccc(C(F)(F)F)cc2F)C1)c1ccco1 (configuration not stated),91,94,9
CCCc1cc(Cc2cnc(N)nc2N)cc(CCC)c1OCCCC(=O)OCC,94,0,0
Cc1nc(-c2cccc(Nc3ccnc4cc(-c5nccs5)ccc34)c2)no1.Cl,99,90,37
C=CCN1C(=O)c2[nH]nc(-c3cc(C)c(C)cc3O)c2C1c1cccc(Br)c1 (configuration not stated),90,82,0
COc1cc(-c2cc3cc(Cl)c(Cl)cc3[nH]2)ccc1C(=O)NCCC1CCCN1C.O=C(O)C(F)(F)F (configuration not stated),91,41,20
O=C(/C=C/c1ccc(Cl)cc1Cl)NCCCCCN1CCC(c2c[nH]c3ccccc23)CC1,99,9,95
